Compounds with a hit are over-represented: about 13% of the library has one in this group of screens.
Sfp inh = qHTS Assay for Inhibitors of Bacillus subtilis Sfp phosphopantetheinyl transferase (PPTase); 4'-phosphopantetheinyl transferase ffp (Bacillus subtilis), Q9F4F7; Biochemical Sfp PPTase activity, qHTS; Potency, µM, inactives show largest response in the series, negative = inhibition, actives largely listed as inhibitors; 3.5% of 310,000 active; AID 1490, 2009;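 also: the enzyme is Sfp with the accession as filed and its product quenches rhodamine fluorescence; potency is read from the fitted curve at half-maximal effect; 0% = enzyme reaction without inhibitor and -100% = no enzyme wells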
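Buffer: 50 mM Hepes-Na pH 7.6, 10 mM MgCl2, 0.01% Nonidet P-40, 0.01% BSA. Enzyme 15 nM, pre-exposed to compound 15 min; substrates then added and fluorescence change tracked over 30 min.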
ALDH1A1 inh = qHTS Assay for Inhibitors of Aldehyde Dehydrogenase 1 (ALDH1A1). Purified ALDH1A1, NADH fluorescence, propionaldehyde substrate. Aldehyde dehydrogenase 1A1 (Homo sapiens), P00352. 7.3% of 220,000 active. Potency, µM (highest dose often 75.3 µM), for the others: at the highest dose activity, negative = inhibition, most hits filed as inhibitors; active = well fitted inhibition curve with a large enough effect, not every such curve was filed as active; inconclusive = small, poorly fitted or top-dose-only effect, or another doubt; inactive = no such curve, though single readings can be large or run the other way;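 also: potency is read from the fitted curve at half-maximal effect; plate controls were no enzyme wells and a reference inhibitor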
Target sequence (P00352 whole entry, looked up): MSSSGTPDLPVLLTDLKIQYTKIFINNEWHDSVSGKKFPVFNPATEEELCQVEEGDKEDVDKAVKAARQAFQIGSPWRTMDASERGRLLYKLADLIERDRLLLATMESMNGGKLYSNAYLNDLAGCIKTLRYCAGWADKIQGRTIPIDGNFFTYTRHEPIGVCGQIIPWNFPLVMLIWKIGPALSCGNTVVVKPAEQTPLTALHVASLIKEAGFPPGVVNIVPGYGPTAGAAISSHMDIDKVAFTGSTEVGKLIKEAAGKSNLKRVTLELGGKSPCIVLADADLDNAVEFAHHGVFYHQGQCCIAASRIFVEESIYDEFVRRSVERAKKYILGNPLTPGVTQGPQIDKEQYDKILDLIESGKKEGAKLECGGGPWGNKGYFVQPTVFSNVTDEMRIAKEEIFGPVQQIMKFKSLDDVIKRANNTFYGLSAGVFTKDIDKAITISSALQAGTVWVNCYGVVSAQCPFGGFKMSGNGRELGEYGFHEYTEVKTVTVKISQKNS
KDM4E inh = qHTS Assay for Inhibitors of Human Jumonji Domain Containing 2E (JMJD2E); JMJD2E catalytic domain, FDH-coupled NADH fluorescence (FDH is formaldehyde dehydrogenase); Potency, µM (series often up to 57.1 µM), without a hit: top-dose activity change, negative = inhibition, hits mostly inhibitors; 1.6% of 230,000 active; active = well fitted inhibition curve with a large enough effect, not every such curve was filed as active; inconclusive = small, poorly fitted or top-dose-only effect, or another doubt; inactive = no such curve, though single readings can be large or run the other way;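 also: potency is read from the fitted curve at half-maximal effect; 0% = wells with enzyme and -100% = buffer wells without enzyme; nearly all actives have a fitted effect of over 50% in size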
LMNA splice mod = qHTS Assay for Modulators of Lamin A Splicing | HeLa LMNA splicing GFP/RFP minigene ratio, 48 h | 0.01% of 200,000 active | AID 1487, 2009 | Potency, µM (doses to about 46.1 µM), for the others: at the top dose ratio change, negative = inhibition, most hits filed as inhibitors; active = well fitted inhibition curve with a large enough effect in the signal ratio, with a control signal flat, not every such curve was filed as active; inconclusive = small, poorly fitted or top-dose-only effect, or effect the other way, or a change in a side signal; the % refers to the signal ratio; also: potency is read from the fitted curve at half-maximal effect; % is scaled to controls: 0 for no effect and ±100 for the full control effect
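Read-out is the ratio of GFP to DsRed2 object intensity, acquired by 488 nm laser-scanning cytometry on HeLa lamin A-EGFP minigene reporter cells. Compound incubation 48 hrs at 37 °C in Opti-MEM with 2% FBS; DMSO 0.5% final.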
G9a inh = qHTS Assay for Inhibitors of Histone Lysine Methyltransferase G9a; Histone-lysine N-methyltransferase EHMT2 (Homo sapiens), Q96KQ7; G9a H3K9 monomethylation, AlphaScreen, 2 h; Potency, µM (doses to about 102 µM), inactives show at the highest dose activity, negative = inhibition, actives largely listed as inhibitors; 8.8% of 350,000 active; also: potency is read from the fitted curve at half-maximal effect; % is scaled to controls: 0 for no effect and ±100 for the full control effect; nearly all actives have a fitted effect of over 75% in size
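Using a bead-based AlphaScreen, monomethylated H3K9 product from 2 h room-temperature reactions (G9a 20 nM, peptide 500 nM, SAM 20 uM) was detected with 0.5 ug/mL rabbit anti-H3K9me1 antibody.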
miR-21 act = qHTS Assay for Modulators of miRNAs and/orActivators of miR-21; HeLa miR-21 FLuc reporter, luciferase, 48 h; Potency, µM (series often up to 38.3 µM), for the others: at the top dose activity change, positive = activation, actives largely listed as activators; 340,000 tested, under 10 active;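 also: % of control where 0% means no effect; miR-21 action dims this reporter so a rising signal means less miR-21 action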
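HeLa miR-21-FLuc reporter line, endogenous miR-21; 2000 cells/well in DMEM/10% FBS; compound titration up to ~40uM final, 48 h, 37 degree Celsius; luciferase detection reagent, 15 min lysis, CCD luminescence.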
* marks the source's active call; other numbers are inactive results; ? = inconclusive; nt = no result given; ! = repeats disagree; [ ] = another dose, or the depositor's remark. Unless noted, calls follow the shape of the dose curve; as a rule, active = well fitted curve in the direction sought with a large enough effect; inconclusive = small, poorly fitted or top-dose-only effect, or another doubt; inactive = no such curve, though single readings can be large; an effect the other way counts as inactive or inconclusive.

SMILES	Sfp inh	ALDH1A1 inh	KDM4E inh	LMNA splice mod	G9a inh	miR-21 act
O=C1c2ccccc2CN1Cc1ccccc1	-14%	nt	nt	nt	?	-4%
CCN(CC)CCN(C(=O)Cn1nnc(-c2ccc(C)o2)n1)C(C(=O)NC1CCCC1)c1ccc(F)cc1 (stereo unspecified)	7%	nt	nt	nt	?	-3%
Cc1ccc2nc(-c3ccc(Cl)c(NC(=O)c4ccc5c(c4)OCCO5)c3)oc2c1	nt	nt	nt	nt	7%[59 µM]	-65%
Cc1cc(C)n(C(=O)CNC(=O)c2ccco2)n1	10%	6%	-7%	-6%	71µM*	-1%
COC(=O)/C(C#N)=C/c1c(N2CCN(c3ccccc3)CC2)nc2ccccn2c1=O	-3%	nt	nt	nt	79µM*	-39%
Cc1nc(COC(=O)c2ccc(CO)cc2)cs1	17%	5%	3%	6%	1%	-5%
Cc1ccc(C2CC2c2n[nH]c(=S)n2-c2cccc(Cl)c2)cc1 (stereo unspecified)	4%	-2%	0%	6%	10µM*	2%
FC(F)(F)c1ccccc1/C=N/Nc1ccccn1	79µM*	-2%	11%	?	?	-15%
Cc1cccc(C(=O)NC(=O)Nc2ccc(-n3nc(C(F)(F)F)cc3C(F)(F)F)cc2)c1	nt	nt	nt	nt	1%[59 µM]	0%
CC(=O)c1ccc(NC(=S)N2CCN(S(=O)(=O)c3ccc(F)cc3)CC2)cc1	-1%	nt	nt	nt	109%	0%
COc1ccccc1NC(=O)N1CCCC1	10%	0%	-3%	nt	-4%	0%
Cn1c(CN2CCCC(C(=O)c3ccc4c(c3)OCO4)C2)nc2ccccc21 (stereo unspecified)	9%	28µM*	?	nt	26%	-4%
CCn1c(=O)cc(OCC(=O)N2CCN(c3cccc(Cl)c3)CC2)c2ccccc21	nt	nt	nt	nt	?	3%
Cc1c(CCOC(=O)CC23CC4CC(CC(C4)C2)C3)sc[n+]1CC(=O)c1ccccc1	79µM*	?	-4%	nt	nt	21%
N#CCCN(Cc1ccccc1)C(=O)c1nccnc1C(=O)O	-5%	nt	nt	nt	35µM*	-2%
CS(=O)(=O)N(CC(=O)NCCSCc1ccccc1)c1cc(C(F)(F)F)ccc1Cl	nt	nt	nt	nt	2%[59 µM]	?
O=C(Cc1ccc(-n2cccc2)cc1)N1CCN(c2ccccc2F)CC1	0%	?	-3%	?	50µM*	0%
COc1ccc(CCN2C(=O)C3C4C=CC(C3C2=O)C2C(=O)N(CCc3ccc(OC)c(OC)c3)C(=O)C42)cc1OC (stereo unspecified)	12%	-12%	-2%	?	4%[12.7 µM]	10%
COc1ccc2[nH]c(=O)c(CNC3CCCCC3)cc2c1	7%	?	?	-16%	?	-3%
CCCN(CC1CC1)C(=S)NC(=O)c1ccc(S(=O)(=O)N2CCOCC2)cc1	-13%	?	-7%	?	28µM*	3%
O=[N+]([O-])c1ccc(Oc2cc(NC3CCCCCCC3)c([N+](=O)[O-])cc2[N+](=O)[O-])cc1	11%	nt	nt	nt	40µM*	0%
O=C(CSC1=NC2(CCCCCC2)N=C1c1ccccc1)Nc1ccc2c(c1)OCCO2	21%	22µM*	6%	?	?	-11%
CCOc1ccc(CN2CCN(CC(O)Cn3c4ccccc4c4ccccc43)CC2)cc1 (stereo unspecified)	?	5%	-6%	?	45µM*	?
Cn1c(-c2sc3cc(C(F)(F)F)cnc3c2-c2ccccn2)n[nH]c1=S	-19%	35µM*	-13%	nt	6.3µM*	-6%
Cc1sc(-n2c(C)cc(/C=N/n3cnnc3)c2C)c(C#N)c1C	20µM*	4µM*	-2%	?	8.9µM*	0%
SMILES	Sfp inh	ALDH1A1 inh	KDM4E inh	LMNA splice mod	G9a inh	miR-21 act
CCN(CCCNC(=O)c1ccc(Sc2ccc(Cl)cc2)c(NC(C)=O)c1)c1cccc(C)c1	nt	nt	nt	-12%[46 µM]	13µM*	8%
C[C@H]1C[C@@H]2[C@H]3CCC4=CC(=O)C=C[C@@]4(C)[C@@]3(Cl)[C@@H](O)C[C@]2(C)[C@]1(OC(=O)c1ccco1)C(=O)CCl	35µM*	-2%[20.9 µM]	-1%[25.5 µM]	?	25%[21.5 µM]	nt
COc1ccc(C(=O)NC(=S)NNC(=O)c2ccco2)cc1	22%	nt	nt	nt	-8%[12.7 µM]	-1%
Cc1cc(C(=O)CCl)c(C)n1CCc1ccc(Cl)cc1	-30%	0.18µM*	1%	nt	?	23%
COc1ccccc1CNC(=O)Cc1ccc(OC)c(OC)c1	-2%	nt	nt	nt	nt	-5%
Cc1nc2cnc(OCc3ccccc3)nc2n(Cc2ccc(F)cc2)c1=O	-22%	?	nt	nt	1%[12.7 µM]	nt
CCC(Oc1ccccc1)C(=O)Nc1nnc(C)s1 (stereo unspecified)	8%	5%	-2%	-4%	-5%[59 µM]	-2%
Cc1ccc(NCC(=O)c2ccc(C)cc2)cc1	3%	nt	nt	nt	?	-39%
COc1ccc(C(=O)Nc2ccc(N3CCN(C(=O)c4cccs4)CC3)cc2)cc1Br	-2%	nt	nt	nt	nt	22%
CCc1nnc(NS(=O)(=O)c2ccc(NC(=S)NC(=O)/C=C/c3ccccc3)cc2)s1	-8%	?	9%	?	?	-5%
CCS(=O)(=O)c1ccccc1C(=O)NC1CCCc2ccccc21 (stereo unspecified)	4%	nt	nt	nt	40µM*	13%
O=[N+]([O-])c1cccnc1SCc1ccccc1	5%	nt	nt	nt	45µM*	-23%
CCOC(=O)c1c(NC(=O)COc2cccc(C(F)(F)F)c2)sc2c1CCC(C)C2 (stereo unspecified)	nt	nt	nt	nt	10µM*	-3%
O=C1OC2(CCCCC2)OC(=O)C1=CNc1ccc2c(c1)OCO2	1%	0.89µM*	189%	-13%	8%[59 µM]	0%
Cc1ccc(N2CC(c3nnc(NC(=O)c4ccco4)s3)CC2=O)cc1C (stereo unspecified)	nt	nt	nt	12%[46 µM]	?	1%

Bioassay records as filed in PubChem.
